Assay outcomes as filed in PubChem BioAssay.
ALDH1A1 inh – blocks purified human ALDH1A1 activity; hit rate 7.3% among 220,000; P00352; AID 1030; Purified ALDH1A1, NADH fluorescence, propionaldehyde substrate; Potency, µM (series often up to 75.3 µM), for the others: at the highest dose activity, negative = inhibition, hits mostly inhibitors;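 also: potency is read from the fitted curve at half-maximal effect; plate controls were no enzyme wells and a reference inhibitor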
HPGD inh – blocks human HPGD enzyme activity. P15428. purified HPGD, NADH fluorescence kinetic, PGE2 substrate. Potency, µM, for the others: at the top dose activity change, negative = inhibition, most hits filed as inhibitors. hit rate 4.3% among 150,000; also: potency is read from the fitted curve at half-maximal effect
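NADH formation kinetics: reaction with 30 uM PGE2 and 1 mM NAD+ (final), 20 nM enzyme, Tris-HCl pH 8 with Tween 20, after 15 min compound preincubation at room temperature. Fluorescence change, last versus first of five reads.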
PNC assembly inh – inhibitors of perinucleolar compartment assembly; PC3M PTB-GFP, PNC prevalence imaging, 16 h; hits give low values; activity change (PNC), negative = inhibition, % at 10 µM; hit rate 3.1% among 140,000; AID 2417;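 active = readout at or below -70, meaning at least 70% loss of cells showing the perinucleolar compartment, a nuclear body marking cancer cells; inconclusive = readout between -30 and a set limit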;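 also: plate controls were DMSO wells for no effect and camptothecin positive control wells for full effect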
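Compounds are pinned in duplicate onto adhered PC3M cells stably expressing GFP-tagged PTB and incubated 16 h at 37 C. Cells are then fixed, nuclei stained with Hoechst, and PNC-positive cells counted.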
Lamin A splicing – LMNA splicing modulation; HeLa LMNA splicing GFP/RFP minigene ratio, 48 h; Potency, µM (series often up to 46.1 µM), for the others: top-dose ratio change, negative = inhibition, most hits filed as inhibitors; hit rate 0.01% among 200,000; AID 1487; active = well fitted inhibition curve with a large enough effect in the signal ratio, with a control signal flat, not every such curve was filed as active; inconclusive = small, poorly fitted or top-dose-only effect, or effect the other way, or a change in a side signal; the % refers to the signal ratio; also: potency is read from the fitted curve at half-maximal effect
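S3 HeLa cells stably expressing lamin A-EGFP splicing minigene plus DsRed2, 600 cells/well, 48 h compound exposure at 37C. Laser-scanning cytometry; analysed as GFP (500-530 nm)/RFP (575-640 nm) total intensity ratio; 0.5% DMSO vehicle.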
12-hLO inh – inhibitors of human 12-lipoxygenase (ALOX12). P18054. purified 12-hLO, xylenol orange hydroperoxide absorbance. Potency, µM (top dose mostly 57.1 µM), inactives show top-dose activity change, negative = inhibition, actives largely listed as inhibitors. hit rate 0.12% among 150,000; active = well fitted inhibition curve with a large enough effect; inconclusive = small, poorly fitted or top-dose-only effect; also: potency is read from the fitted curve at half-maximal effect; nearly all actives have a fitted effect of over 55% in size
Target sequence (P18054 whole entry, looked up): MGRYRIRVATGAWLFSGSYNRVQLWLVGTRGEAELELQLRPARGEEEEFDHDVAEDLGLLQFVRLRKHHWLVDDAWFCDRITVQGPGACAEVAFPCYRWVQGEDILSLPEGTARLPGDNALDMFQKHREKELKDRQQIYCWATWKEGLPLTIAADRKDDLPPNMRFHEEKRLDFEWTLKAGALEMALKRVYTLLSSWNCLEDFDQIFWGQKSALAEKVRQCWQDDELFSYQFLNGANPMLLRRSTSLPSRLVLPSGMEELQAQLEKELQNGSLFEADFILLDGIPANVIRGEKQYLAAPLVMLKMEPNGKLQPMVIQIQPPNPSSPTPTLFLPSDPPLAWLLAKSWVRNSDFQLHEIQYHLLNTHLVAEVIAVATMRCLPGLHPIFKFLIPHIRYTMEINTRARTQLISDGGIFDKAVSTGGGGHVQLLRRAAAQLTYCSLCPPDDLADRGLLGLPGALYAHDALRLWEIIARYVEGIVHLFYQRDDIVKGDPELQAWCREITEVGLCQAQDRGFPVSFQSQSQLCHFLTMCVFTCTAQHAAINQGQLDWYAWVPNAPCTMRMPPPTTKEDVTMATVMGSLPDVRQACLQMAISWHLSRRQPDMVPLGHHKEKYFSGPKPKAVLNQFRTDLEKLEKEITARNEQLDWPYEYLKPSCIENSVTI
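150 nM 12hLO, 25 mM Hepes pH 7.0 + 0.01% Triton X-100; cpd preinc 15 min RT; 40 uM arachidonic acid, 30 min RT; Fe-XO 30 min; A573/A405 ratio as read-out.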
An asterisk follows results filed as active; [ ] = remark or other dose. Shown are actives, neighbours in structure and some others; about 10% of the full set was active somewhere. Unless noted, calls follow the shape of the dose curve; as a rule, active = well fitted inhibition curve with a large enough effect (not every such curve was filed as active); inconclusive = small, poorly fitted or top-dose-only effect, or another doubt; inactive = no such curve, though single readings can be large or run the other way. Unless noted, % is scaled to controls: 0 for no effect and ±100 for the full control effect.

What do the screens show for `COc1ccc(CNC(=O)c2ccc(N3CCCC3)c(NC(=O)NCc3ccc(C)cc3)c2)cc1`?
Lamin A splicing: -7%[46 µM]

What do the screens show for `O=C(Cc1ccc(Br)cc1)c1ccc(O)cc1O`?
ALDH1A1 inh: 2%; PNC assembly inh: -18; Lamin A splicing: inconclusive; 12-hLO inh: inconclusive

What do the screens show for `CCOC(=O)c1c(C)oc2c(CC(=O)c3ccccc3)c(Cl)c(O)c(O)c12`?
ALDH1A1 inh: -1%; HPGD inh: 7.1µM*; PNC assembly inh: 31; Lamin A splicing: 19%; 12-hLO inh: -1%

Results for COC(=O)CSc1nc(C)cc(C)c1C#N ?
ALDH1A1 inh: 0%; Lamin A splicing: -4%[46 µM]

Results for Cc1ccc(S(=O)(=O)Cn2nnnc2C(CC(C)C)N2CCN(c3ccc(F)cc3)CC2)cc1 (configuration not stated) ?
ALDH1A1 inh: 0%; HPGD inh: -15%; PNC assembly inh: -115*; Lamin A splicing: 12%; 12-hLO inh: -2%

How did CC(=O)O[C@@]1(C(C)=O)CCC2C3C=C(Cl)C4=CC(=O)C5CC5[C@@]4(C)C3CC[C@]21C (some centres not stated) do in these assays?
ALDH1A1 inh: 1%; HPGD inh: -6%; 12-hLO inh: -5%

Results for CC(C)(C)Nc1nc(N2CCCC2)nc(N2CCCC2)n1 ?
ALDH1A1 inh: 0.5µM*; HPGD inh: -6%; PNC assembly inh: inconclusive; Lamin A splicing: inconclusive; 12-hLO inh: -7%

How did COc1ccc(NC(=O)CSc2nnnn2C2CCCC2)cc1 do in these assays?
ALDH1A1 inh: 2.5µM*

How did COc1ccc(C2N(c3ccccn3)C(=O)C3CCCN32)c(OC)c1 (configuration not stated) do in these assays?
ALDH1A1 inh: -11%; HPGD inh: -5%; PNC assembly inh: 20; Lamin A splicing: 1%; 12-hLO inh: 0%

Results for CC1CCc2c(sc(NC(=O)c3ccc(Cn4cc([N+](=O)[O-])cn4)o3)c2C#N)C1 (configuration not stated) ?
ALDH1A1 inh: 25µM*; HPGD inh: -22%; PNC assembly inh: -6; Lamin A splicing: 5%; 12-hLO inh: -28%

How did S=C(NCc1cccc(Cl)c1)NC1CCCCC1 do in these assays?
ALDH1A1 inh: -1%; HPGD inh: -25%; PNC assembly inh: -109*; Lamin A splicing: inconclusive; 12-hLO inh: inconclusive

Results for CC(=O)CC(C)(C)S(=O)(=O)c1ccc(Oc2ccc(S(=O)(=O)C(C)(C)CC(C)=O)cc2)cc1 ?
ALDH1A1 inh: 8.9µM*; HPGD inh: 0%; PNC assembly inh: 155; Lamin A splicing: -3%; 12-hLO inh: -4%

What do the screens show for `O=C(N/N=C/c1cc(Cl)ccc1O)c1ccc(Br)cc1`?
ALDH1A1 inh: -10%; HPGD inh: -19%; PNC assembly inh: -107*; Lamin A splicing: inconclusive; 12-hLO inh: -17%

How did CN(C)c1ccc(C(=N)c2ccc(N(C)C)cc2)cc1 do in these assays?
ALDH1A1 inh: -11%; HPGD inh: -3%; 12-hLO inh: -7%

What do the screens show for `Oc1c(N=NC(=S)Nc2ccccc2F)c2ccccc2n1Cc1ccccc1Cl`?
ALDH1A1 inh: inconclusive; Lamin A splicing: -18%[46 µM]

What do the screens show for `C[C@@H]1C(=O)CC2C(C)(C)CCC[C@]2(C)[C@@]1(O)CCc1ccoc1` (some centres not stated)?
ALDH1A1 inh: inconclusive; HPGD inh: -11%

How did CCCS(=O)(=O)NCCc1sc2nc(-c3ccc(Cl)cc3)nn2c1C do in these assays?
Lamin A splicing: 6%[46 µM]

What do the screens show for `O=C(NCc1cccs1)C1CCCCC1`?
ALDH1A1 inh: 15%; HPGD inh: 14µM*; PNC assembly inh: inconclusive; Lamin A splicing: 2%; 12-hLO inh: -3%

What do the screens show for `CCc1cc2c(SCC(=O)NC3CCS(=O)(=O)C3)ncnc2s1` (configuration not stated)?
ALDH1A1 inh: 8%; Lamin A splicing: 17%[46 µM]

What do the screens show for `Nc1ncnc(Nc2ccc(F)cc2)n1`?
ALDH1A1 inh: -10%; HPGD inh: -8%; PNC assembly inh: -91*; Lamin A splicing: 8%; 12-hLO inh: 0%

Results for CCOC(=O)c1ccc(NC(=O)CN2C(=O)c3cccnc3Sc3ccccc32)cc1 ?
Lamin A splicing: -14%[46 µM]

How did Cc1ccc(-n2nc(C(=O)N3CCCCC3C)c(=O)n(C)c2=O)cc1 (configuration not stated) do in these assays?
Lamin A splicing: 11%[46 µM]

What do the screens show for `Cc1onc(-c2ccccc2Cl)c1C(=O)Nc1cccnc1`?
ALDH1A1 inh: 22µM*; HPGD inh: -14%; PNC assembly inh: inconclusive; Lamin A splicing: -12%; 12-hLO inh: 2%

Results for Cc1ccccc1NC(=O)CSc1nnc(-c2ccco2)c(-c2ccco2)n1 ?
ALDH1A1 inh: 1.3µM*; HPGD inh: 8.9µM*; PNC assembly inh: 39; Lamin A splicing: 12%; 12-hLO inh: inconclusive

Results for Cc1cccc(NC(=O)c2ccc(F)c(S(=O)(=O)NCc3ccc4c(c3)OCO4)c2)c1 ?
Lamin A splicing: 15%[46 µM]

How did N[C@H]1[C@@H](C(=O)O)[C@H]2C=C[C@H]1C2 do in these assays?
ALDH1A1 inh: 0.5µM*; HPGD inh: 2%; 12-hLO inh: 2%[11.4 µM]

Results for CCC(C)(C)n1nnnc1C(c1ccc2ncccc2c1)N1CCN(c2nc3ccccc3s2)CC1 (configuration not stated) ?
ALDH1A1 inh: 1%; HPGD inh: -17%; PNC assembly inh: -86*; Lamin A splicing: inconclusive; 12-hLO inh: -3%

Results for CCN(CC)S(=O)(=O)c1cccc(NC(=O)COC(=O)CCC(=O)c2ccc(F)cc2)c1 ?
ALDH1A1 inh: -3%; HPGD inh: 1%; PNC assembly inh: -82*; Lamin A splicing: -5%; 12-hLO inh: -3%

Results for CCN(CC)S(=O)(=O)c1ccc(S(=O)(=O)Nc2ccc(C(=O)N3CCCC3)cc2)cc1 ?
ALDH1A1 inh: 0.63µM*; HPGD inh: -10%; PNC assembly inh: 12; Lamin A splicing: inconclusive; 12-hLO inh: -5%

How did O=[N+]([O-])c1ccc(O)c(NC(=S)Nc2ccccc2)c1 do in these assays?
ALDH1A1 inh: 22µM*; HPGD inh: inconclusive; PNC assembly inh: -1; Lamin A splicing: -13%; 12-hLO inh: 6%

How did O=C(CSc1ccc(-c2cccs2)nn1)N1CCCCC1 do in these assays?
ALDH1A1 inh: inconclusive; HPGD inh: 3.5µM*; PNC assembly inh: 9; Lamin A splicing: -16%; 12-hLO inh: 2%

Results for Cc1ccc(CN2CCN(/N=C/c3ccc(Cl)c([N+](=O)[O-])c3)CC2)cc1 ?
ALDH1A1 inh: -5%

How did O=C(COC(=O)c1ccco1)Nc1ccc2c(c1)OCO2 do in these assays?
ALDH1A1 inh: inconclusive; HPGD inh: -12%; PNC assembly inh: 21; Lamin A splicing: 9%; 12-hLO inh: -25%

How did O=C1CC(N2CCC(Cc3ccccc3)CC2)C(=O)N1CCc1ccccc1 (configuration not stated) do in these assays?
ALDH1A1 inh: 2.2µM*; HPGD inh: -17%; PNC assembly inh: 28; Lamin A splicing: -5%; 12-hLO inh: -13%

Results for O=C(COc1ccc(F)cc1)Nc1nnc(S(=O)(=O)N2CCc3ccccc32)s1 ?
Lamin A splicing: -17%[46 µM]
